In PubChem BioAssay AID1159580 (chemical genetic matrix, 2015):
Hit rate of the full screen: of about 5,500 compounds, about 2,000 (36%) were called active. Not shown: some 18% with an inconclusive outcome. No stated cut-off is given here; in the data, active means normalized growth mostly below about 0.91 (no sharp cut-off); inconclusive means no clear call, values can overlap the other calls; inactive means mostly above about 0.92. The list shows a part of the results.

Test: chemical genetic growth profiling, strain panel (AID 1159580);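 further: tested at 20 µM; growth read once vehicle control cultures reached saturation at 30 °C; 1 = growth at the plate median or of vehicle wells; lower values mean less growth of the strain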
Details: growth OD
[1] = S. cerevisiae deletion strains, locus YDL101C, strain DUN1, active compounds read low
[2] = S. cerevisiae deletion strains, locus YHR030C, strain SLT2, active compounds read low

Measured: normalized growth

O=C(NCc1cccs1)c1csc(Cc2c(Cl)cccc2Cl)n1
inactive: S. cerevisiae deletion strains, locus YAR019C, strain CDC15, active compounds read low 0.986 | S. cerevisiae deletion strains, locus YBL105C, strain PKC1, active compounds read low 0.969 | S. cerevisiae deletion strains, locus YBR135W, strain CKS1, active compounds read low 0.972 | S. cerevisiae deletion strains, locus YBR136W, strain MEC1, active compounds read low 0.995 | S. cerevisiae deletion strains, locus YBR160W, strain CDC28, active compounds read low 0.979 | S. cerevisiae deletion strains, locus YDL017W, strain CDC7, active compounds read low 0.987 | S. cerevisiae deletion strains, locus YDL028C, strain MPS1, active compounds read low 0.969 | [1] 0.981 | S. cerevisiae deletion strains, locus YDL108W, strain KIN28, active compounds read low 0.987 | S. cerevisiae deletion strains, locus YDL132W, strain cdc53, active compounds read low 0.978 | S. cerevisiae deletion strains, locus YDL214C, strain PRR2, active compounds read low 0.992 | S. cerevisiae deletion strains, locus YDR052C, strain DBF4, active compounds read low 0.996 | S. cerevisiae deletion strains, locus YDR054C, strain cdc34, active compounds read low 0.971 | S. cerevisiae deletion strains, locus YDR226W, strain ADK1, active compounds read low 0.971 | S. cerevisiae deletion strains, locus YDR477W, strain SNF1, active compounds read low 0.978 | S. cerevisiae deletion strains, locus YER123W, strain YCK3, active compounds read low 0.985 | S. cerevisiae deletion strains, locus YER133W, strain GLC7, active compounds read low 0.996 | S. cerevisiae deletion strains, locus YFL009W, strain cdc4, active compounds read low 0.957 | S. cerevisiae deletion strains, locus YFL029C, strain CAK1, active compounds read low 0.98 | S. cerevisiae deletion strains, locus YFR003C, strain YPI1, active compounds read low 0.991 | S. cerevisiae deletion strains, locus YFR019W, strain FAB1, active compounds read low 0.988 | S. cerevisiae deletion strains, locus YFR028C, strain CDC14, active compounds read low 0.982 | S. cerevisiae deletion strains, locus YGR040W, strain KSS1, active compounds read low 0.994 | S. cerevisiae deletion strains, locus YGR052W, strain FMP48, active compounds read low 1.06 | S. cerevisiae deletion strains, locus YGR092W, strain DBF2, active compounds read low 0.95 | [2] 0.924 | S. cerevisiae deletion strains, locus YHR079C, strain IRE1, active compounds read low 0.992 | S. cerevisiae deletion strains, locus YHR082C, strain KSP1, active compounds read low 1.02 | S. cerevisiae deletion strains, locus YHR205W, strain SCH9, active compounds read low 0.988 | S. cerevisiae deletion strains, locus YIL147C, strain SLN1, active compounds read low 0.985 | S. cerevisiae deletion strains, locus YJL095W, strain BCK1, active compounds read low 1.01 | S. cerevisiae deletion strains, locus YJL128C, strain PBS2, active compounds read low 0.937 | S. cerevisiae deletion strains, locus YJL157C, strain FAR1, active compounds read low 0.998 | S. cerevisiae deletion strains, locus YJR016C, strain ILV3, active compounds read low 0.99 | S. cerevisiae deletion strains, locus YJR066W, strain TOR1 (second series), active compounds read low 0.98 | S. cerevisiae deletion strains, locus YJR066W, strain TOR1, active compounds read low 0.956 | S. cerevisiae deletion strains, locus YKL048C, strain ELM1, active compounds read low 1 | S. cerevisiae deletion strains, locus YKL067W, strain YNK1, active compounds read low 0.996 | S. cerevisiae deletion strains, locus YKL101W, strain HSL1, active compounds read low 1 | S. cerevisiae deletion strains, locus YKL193C, strain SDS22, active compounds read low 0.99 | S. cerevisiae deletion strains, locus YKL203C, strain TOR2, active compounds read low 1.07 | S. cerevisiae deletion strains, locus YLR113W, strain HOG1, active compounds read low 0.981 | S. cerevisiae deletion strains, locus YLR133W, strain CKI1, active compounds read low 0.99 | S. cerevisiae deletion strains, locus YLR403W, strain SFP1, active compounds read low 0.994 | S. cerevisiae deletion strains, locus YML070W, strain DAK1, active compounds read low 1 | S. cerevisiae deletion strains, locus YMR001C, strain CDC5, active compounds read low 0.986 | S. cerevisiae deletion strains, locus YMR205C, strain PFK2 (second series), active compounds read low 1.01 | S. cerevisiae deletion strains, locus YMR277W, strain FCP1, active compounds read low 0.982 | S. cerevisiae deletion strains, locus YNL006W, strain LST8, active compounds read low 0.987 | S. cerevisiae deletion strains, locus YNL020C, strain ARK1, active compounds read low 1.01 | S. cerevisiae deletion strains, locus YNL161W, strain CBK1, active compounds read low 0.994 | S. cerevisiae deletion strains, locus YNL183C, strain NPR1, active compounds read low 1.07 | S. cerevisiae deletion strains, locus YNL207W, strain RIO2, active compounds read low 0.981 | S. cerevisiae deletion strains, locus YNL222W, strain SSU72, active compounds read low 0.983 | S. cerevisiae deletion strains, locus YNL307C, strain MCK1 (second series), active compounds read low 1.01 | S. cerevisiae deletion strains, locus YOL078W, strain AVO1, active compounds read low 0.991 | S. cerevisiae deletion strains, locus YOL136C, strain PFK27, active compounds read low 1.01 | S. cerevisiae deletion strains, locus YOR061W, strain CKA2, active compounds read low 0.992 | S. cerevisiae deletion strains, locus YOR119C, strain RIO1, active compounds read low 1.03 | S. cerevisiae deletion strains, locus YOR231W, strain MKK1, active compounds read low 0.988 | S. cerevisiae deletion strains, locus YOR329C, strain SCD5, active compounds read low 0.985 | S. cerevisiae deletion strains, locus YPL031C, strain PHO85, active compounds read low 0.988 | S. cerevisiae deletion strains, locus YPL153C, strain RAD53, active compounds read low 0.994 | S. cerevisiae deletion strains, locus YPL204W, strain HRR25, active compounds read low 1 | S. cerevisiae deletion strains, locus YPL209C, strain IPL1, active compounds read low 0.988 | S. cerevisiae deletion strains, locus YPL256C, strain CLN2, active compounds read low 0.985 | S. cerevisiae deletion strains, locus YPR025C, strain CCL1, active compounds read low 0.982 | S. cerevisiae deletion strains, locus YPR106W, strain ISR1, active compounds read low 0.968 | S. cerevisiae deletion strains, locus YPR111W, strain DBF20, active compounds read low 0.965 | S. cerevisiae deletion strains, strain NNK1, active compounds read low 0.977 | S. cerevisiae deletion strains, strain TSCII, active compounds read low 0.986

FC(F)(F)c1ccc(-c2nc(-c3ccc4c(c3)OCCCO4)cs2)cc1
inactive: S. cerevisiae deletion strains, locus YAL013W, strain DEP1, active compounds read low 1.03 | S. cerevisiae deletion strains, locus YBR229C, strain ROT2, active compounds read low 1.01 | S. cerevisiae deletion strains, locus YCL061C, strain MRC1, active compounds read low 0.99 | [1] 0.965 | S. cerevisiae deletion strains, locus YDL134C, strain PPH21, active compounds read low 1 | S. cerevisiae deletion strains, locus YDR150W, strain NUM1, active compounds read low 1.01 | S. cerevisiae deletion strains, locus YEL061C, strain CIN8, active compounds read low 1.01 | S. cerevisiae deletion strains, locus YGR078C, strain PAC10, active compounds read low 1.01 | S. cerevisiae deletion strains, locus YGR229C, strain SMI1, active compounds read low 1.01 | [2] 1.05 | S. cerevisiae deletion strains, locus YHR087W, strain rtc3, active compounds read low 1.03 | S. cerevisiae deletion strains, locus YJR043C, strain POL32, active compounds read low 0.997 | S. cerevisiae deletion strains, locus YJR075W, strain HOC1, active compounds read low 1.02 | S. cerevisiae deletion strains, locus YKL190W, strain CNB1, active compounds read low 1.01 | S. cerevisiae deletion strains, locus YLR039C, strain RIC1, active compounds read low 1.07 | S. cerevisiae deletion strains, locus YLR058C, strain SHM2 (second series), active compounds read low 0.998 | S. cerevisiae deletion strains, locus YLR085C, strain ARP6, active compounds read low 1.1 | S. cerevisiae deletion strains, locus YLR262C, strain YPT6, active compounds read low 1.02 | S. cerevisiae deletion strains, locus YML094W, strain GIM5, active compounds read low 1.04 | S. cerevisiae deletion strains, locus YMR219W, strain ESC1, active compounds read low 1.01 | S. cerevisiae deletion strains, locus YMR263W, strain SAP30, active compounds read low 0.988 | S. cerevisiae deletion strains, locus YMR307W, strain GAS1, active compounds read low 0.987 | S. cerevisiae deletion strains, locus YNL153C, strain GIM3, active compounds read low 0.992 | S. cerevisiae deletion strains, locus YNL298W, strain CLA4 (second series), active compounds read low 1.02 | S. cerevisiae deletion strains, locus YNL322C, strain KRE1, active compounds read low 1.01 | S. cerevisiae deletion strains, locus YNR030W, strain Alg12, active compounds read low 1.01 | S. cerevisiae deletion strains, locus YPL055C, strain LGE1, active compounds read low 1.06 | S. cerevisiae deletion strains, locus YPL241C, strain CIN2, active compounds read low 1.03 | S. cerevisiae deletion strains, locus YPR135W, strain CTF4, active compounds read low 1.27 | S. cerevisiae strains, strain wild type, active compounds read low 1.01
